HT1080-NT tox = kills 2HG-producing HT-1080-NT fibrosarcoma cells; HT-1080-NT fibrosarcoma viability, CellTiter-Glo ATP luminescence, 48 h; Potency, µM (top dose mostly 46.1 µM), inactives show at the top dose activity, negative = less viability, actives largely listed as cytotoxic; hit rate 1.6% among 360,000;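 also: NT is the 2HG producing partner of a matched IDH1 knockdown line; potency is read from the fitted curve at half-maximal effect; 0% = DMSO-treated cells and -100% = media-only wells without cells; nearly all actives have a fitted effect of over 55% in size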
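750 cells/well, RPMI + 5% FBS; 2 h settle, compound pin-transfer, 48 h at 37 degrees C. CellTiter-Glo 10 min RT, luminescence. Normalized to DMSO and media-only wells.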
TDP1 cell CPT = DT40-hTDP1 cell growth loss with CPT | chicken DT40 Tdp1-/-;hTDP1 cells + 20 nM CPT, ATP luminescence, 48 h | Potency, µM (top dose mostly 46.2 µM), without a hit: at the top dose activity change, negative = growth inhibition, usual class: inhibitors | hit rate 12% among 420,000 | AID 686979; also: potency is read from the fitted curve at half-maximal effect; nearly all actives have a fitted effect of over 55% in size
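Chicken DT40 Tdp1-/- cells complemented with human TDP1, 400 cells/well, exposed to compounds plus 20 nM camptothecin for at least 48 h at 37 C; viability read as ATP content by CellTiter-Glo luminescence.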
IL-1B inflam inh = blocks inflammasome-driven IL-1 beta release | THP-1 LPS/ATP IL-1B secretion, AlphaLISA, 16 h; stronger effect = lower value | activity change, % at 57.5 µM | hit rate 4.7% among 360,000; in the data active = activity change below about -50%; inconclusive = mostly about -30% to -49%
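THP-1 cells pretreated 1 hr with compounds (up to 57.5 uM final), then stimulated with LPS (250 ng/mL final) plus ATP (1.25 mM final); secreted IL-1B measured by AlphaLISA after 16 hr, decreased signal indicating inhibition.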
HT1080 IDH1KD tx = kills HT-1080 cells with IDH1 knockdown | HT-1080 IDH1 knockdown viability, ATP luminescence, 48 h | Potency, µM (titrated, usually from 46.1 µM), for the others: at the highest dose activity, negative = toxicity, hits mostly cytotoxic | hit rate 2% among 360,000 | AID 686971;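 also: potency is read from the fitted curve at half-maximal effect; 0% = DMSO wells and -100% = cell-free medium wells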
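IDH1KD HT-1080 cells, 750/well, RPMI + 5% FBS; compound pinned after 2 h settling; 48 h, 37 °C; CellTiter-Glo luminescence; % activity normalised to DMSO and no-cell wells; curves fitted, classed by r2 and efficacy.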
DT40 TDP1 no CPT = qHTS for Inhibitors of human tyrosyl-DNA phosphodiesterase 1 (TDP1): qHTS in cells in absence of CPT | DT40 Tdp1-/- hTDP1 cells, no CPT, ATP luminescence, 48 h | Potency, µM (series often up to 46.2 µM), for inactives: at the highest dose activity change, negative = growth inhibition, most hits filed as inhibitors | hit rate 15% among 420,000 | AID 686978, 2013; also: potency is read from the fitted curve at half-maximal effect; nearly all actives have a fitted effect of over 55% in size
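Luminescent ATP content (CellTiter-Glo) served as the growth readout. Knockout chicken DT40 cells expressing human TDP1 were exposed to compounds without camptothecin for a minimum 48 hr at 37 °C.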
Starred values were filed as active, the others as inactive; i = inactive; ? = inconclusive; . = no result given; [ ] = dose if it differs, or a comment. Most compounds without a hit are left out; they make up all but 19% or so of the library. Unless noted, calls follow the shape of the dose curve; as a rule, active = well fitted curve in the direction sought with a large enough effect; inconclusive = small, poorly fitted or top-dose-only effect, or another doubt; inactive = no such curve, though single readings can be large; an effect the other way counts as inactive or inconclusive. Unless noted, % is scaled to controls: 0 for no effect and ±100 for the full control effect.

SMILES	HT1080-NT tox	TDP1 cell CPT	IL-1B inflam inh	HT1080 IDH1KD tx	DT40 TDP1 no CPT
COC(=O)N1CCC2(CC1)CN(c1cccc(-c3ccccc3)c1)C2	.	-30%	.	.	18µM*
COc1ccc(NC(C)=O)cc1NC(C)C(=O)Nc1cccc(S(=O)(=O)N2CCOCC2)c1 (stereo not given)	-1%	0%	-10	-1%	-18%
Cc1ccc(/C=N/NC(=O)CNC(=O)c2cccc([N+](=O)[O-])c2C)o1	-1%	-5%	-13	0%	-13%
O=C(Cn1c(=O)c(CNc2ccccc2)cc2cc3c(cc21)OCCO3)Nc1ccccc1Cl	.	-121%	.	.	?
O=c1c2nnn(Cc3ccccc3)c2ncn1-c1ccccc1	-11%	-4%	-4	-15%	-20%
CCNc1nc(CN2CCOCC2)nc2sc3c(c12)CCC3	-2%	0%	-15	3%	-29%
COc1ccc(NC(=O)c2cc(-c3cc(Cl)ccc3OC)n[nH]2)c(C)c1	?	?	?	?	18µM*
CCN(CC)CCCNC(=S)N1CCN(c2nc(-c3ccccc3)cs2)CC1	16µM*	?	-50*	23µM*	18µM*
O=C(CN1CCN(C(=O)c2ccc(-c3nc4ccccc4s3)o2)CC1)Nc1ccccc1Cl	12%	?	50	2%	?
CC1(c2cccc(Br)c2)NC(=O)N(CC(=O)c2ccc3c(c2)OCO3)C1=O (stereo not given)	-3%	-22%	-17	-2%	-18%
CC(C1CC1)N(Cc1ccccc1)C(=S)Nc1ccccc1 (stereo not given)	19%	15µM*	3	8%	23µM*
NC(c1csc(Nc2ccc(C(F)(F)F)cn2)n1)C1CCCCC1 (stereo not given)	?	23µM*	-66*	18µM*	21µM*
CCOc1ccc(OCCNC(=O)C(NC(=O)c2c(F)cccc2F)C(C)C)cc1 (stereo not given)	0%	-13%	6	1%	9%
COc1cccc(-c2cncnc2NCc2cnc(C)cn2)c1	.	4.6µM*	.	.	3.7µM*
COc1ccc(-c2cc(NC=O)c3ncc(-c4cnn(C)c4)n3c2)cc1	?	?	0	?	?
Cc1cc(C2(c3ccc(O)c(C)c3)C(=O)Nc3ccccc32)ccc1O	18µM*	?	?	-12%[9.24 µM]	?
CC1CC(Nc2ccccc2)c2ccccc2N1C(=O)c1ccccc1F (stereo not given)	2%	1.8µM*	44	-7%	1µM*
COc1cccc(CN(C)C(=O)c2cccc(S(=O)(=O)N3CCN(c4ccccc4)CC3)c2)c1OC	-1%	18µM*	-3	-10%	8.2µM*
Cc1ccc(OC(=O)c2cccc([N+](=O)[O-])c2)c(-n2nc3ccccc3n2)c1	1%	-15%	2	-8%	-29%
COc1ccc(CCNC(=O)CSc2nnc(CNC(=O)c3cc(OC)c(OC)c(OC)c3)o2)cc1OC	18%	4%	43	8%	30%
COc1ccc(OC(C)C(=O)N(C)Cc2nc(-c3cccc(C)c3)no2)cc1 (stereo not given)	0%	-21%	36	-6%	?
COc1ccc(Nc2nc(C(C)(C)C)nc3c2nnn3Cc2ccccc2Cl)cc1OC	-2%	18µM*	-6	-1%	15µM*
Cc1ccc(F)c(S(=O)(=O)NC(=O)C2(C)CCN2C(=O)C2(c3ccc(Cl)cc3)CCC2)c1 (stereo not given)	1%	16µM*	0	-2%	?
O=C(c1ccco1)N1CCN(c2ncnc3c2cnn3-c2ccccc2)CC1	-7%	?	0	-12%	29µM*
C/C(CC(=O)Nc1ccc(F)cc1)=N\NC(=O)COc1ccccc1	-2%	-3%	-4	1%	-6%
SMILES	HT1080-NT tox	TDP1 cell CPT	IL-1B inflam inh	HT1080 IDH1KD tx	DT40 TDP1 no CPT
Cc1ccc(N2CC(C(=O)Nc3cccnc3)CC2=O)cc1Cl (stereo not given)	20%	-3%	29	5%	-13%
COc1ccc(-n2cc(CN[C@H]3CCCCNC3=O)c(-c3cccc(F)c3)n2)cc1	-15%	5.8µM*	?	-1%	5.8µM*
O=C(Nc1cc(S(=O)(=O)N2CCOCC2)ccc1N1CCCCC1)c1ccc(Cl)cc1	0%	18µM*	-5	-2%	13µM*
Cc1ccc(S(=O)(=O)N(C)Cc2ccc(C(=O)N/N=C/c3ccc(OC(F)F)cc3OC(F)F)cc2)cc1	5%	?	7	-27%	23µM*
COc1ccc(N(CC(=O)N2c3ccccc3CC2C)S(=O)(=O)c2c(C)nn(C)c2C)cc1 (stereo not given)	-14%	?	17	-11%	18µM*
CCOc1ccccc1Nc1nc(-c2sc(C)nc2C)cs1	-5%	?	-23	-30%	?
CCC1(C2CCN(Cc3ccc(OC)cc3)CC2)NC(=O)N(CC2COc3ccccc3O2)C1=O (stereo not given)	.	-16%[9.04 µM]	.	.	?
NC1=NCC2c3ccccc3Cc3ccccc3N12 (stereo not given)	.	?	.	.	24µM*
OCC[C@@H]1NCc2cc(CO)cc(-c3ccccc3)c21	4%	21µM*	?	7%	18µM*
CO/N=C/NC(=O)NOCc1ccc(Cl)cc1Cl	-8%	1%	-14	-12%	-7%
Cc1ccc2c(c1)CN(CCNC(=O)c1ccc3nc(C)[nH]c3c1)CC(C)O2 (stereo not given)	.	7%[9.04 µM]	.	.	-7%
O=C1NC(=O)C2(CCCC2c2ccccc2)N1 (stereo not given)	-2%	-3%	-1	3%	-11%
Cc1cccc(NC(=O)CSc2nc(=O)n(CCCN3CCOCC3)c3c2CCCC3)c1C	2%	-25%	-17	4%	1%
C[n+]1ccnc2cc(Cl)ccc21	.	0.63µM*	.	.	0.71µM*
CC1CCN(CCc2nc3cc(NC(=O)COc4ccc(Cl)cc4)ccc3n2C)CC1	?	?	-96*	?	?
O=C(NNC(=O)c1ccco1)c1cccc([N+](=O)[O-])c1	?	0%	0	?	-12%
COc1cccc(N2CCN(C(=O)c3cccc(-n4c(C)nc5cccnc54)c3)CC2)c1	.	12µM*	.	.	16µM*
CCc1ccc(C(=O)N/N=C/c2cccc3ccccc23)nc1	8%	-25%	-10	14%	?
CCCC(=O)NC(c1ccco1)c1cc(Cl)c2cccnc2c1O (stereo not given)	?	3.7µM*	72	10µM*	4.6µM*
COc1ccc(S(=O)(=O)/N=C2\C=C(Nc3ccc(O)cc3)C(=O)c3ccccc32)cc1	1.8µM*	0.82µM*	-96*	2.1µM*	1.5µM*

Source: PubChem
